TRPM1 prom inh: reduces MITF-dependent TRPM1 promoter luciferase signal; hit rate 0.83% among 330,000; inhibition, % at 12.5 µM; SK-MEL-5 TRPM1 promoter luciferase, 24 h;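 active = mean inhibition across replicates of 60% or more, whatever share of single replicates reaches that level; inconclusive = some that reach 60%, reason not given; inactive = mean inhibition across replicates below 60%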
EWS-Fli block: EWS/Fli transcriptional activity inhibition. hit rate 0.67% among 350,000. inhibition, % at 12.6 µM. A673 NR0B1-luciferase reporter, viability-normalised;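 active = mean inhibition of at least 50% after viability correction, with every replicate also passing that limit; inconclusive = mean reaches 50% but only one of two replicates passes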;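 note: firefly luciferase signal divided by Alamar Blue viability fluorescence both relative to DMSO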
Shn3 3UTR inh: Schnurri-3 reporter inhibition in Clone20 osteoblasts | hit rate 0.52% among 360,000 | Clone20 osteoblast Shn3 3'UTR firefly luciferase, 24 h | inhibition, % at 12.5 µM;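 active = mean inhibition of at least 75% with every replicate also reaching 75%; inconclusive = mean inhibition at least 75% but some replicate below; inactive = mean inhibition below 75%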
LGR2 inh: Drosophila LGR2 receptor signaling inhibition | HEK293 LGR2, CRE-luciferase, bursicon-stimulated, 4 h | hit rate 0.35% among 380,000 | inhibition, % at 9.99 µM;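 active = drop in luminescence signal, shown as inhibition above about 50% in the replicate tests, limit read from the data, passing the limit was not always enough; inconclusive = probably only some replicates passing the limit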;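 note: agonist challenge used bursicon conditioned medium at about half maximal strength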
EBV LMP1 NFkB: Epstein-Barr LMP1 NF-kappaB reporter inhibition | LMP1-induced NF-kappaB luciferase reporter cells, luminescence | inhibition, % at 12.5 µM | hit rate 0.69% among 350,000 | AID 504558; in the data active = inhibition above about 41%; inconclusive = no clear call, values can overlap the other calls
PAX8 reporter: PAX8 transcriptional activity inhibition | RMG-I TPO-luciferase reporter, SteadyGlo, 24 h | inhibition, % at 12.6 µM | hit rate 1.2% among 360,000 | AID 652154;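 active = mean replicate inhibition at least 60% with every replicate also reaching 60%; inconclusive = only one of the two criteria is met; inactive = mean below 60% and not all replicates reaching 60%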;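 note: luciferase light reporting Pax8 driven TPO promoter activity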
Hits are given with their value; . = inactive; ? = inconclusive; / = no result shown; ! = not active in a repeat. The list is not random: actives were taken first. Their share in the collection is about 2.2%.

SMILES	TRPM1 prom inh	EWS-Fli block	Shn3 3UTR inh	LGR2 inh	EBV LMP1 NFkB	PAX8 reporter
CO[C@@H]1CN(C)C(=O)c2ccc(NC(=O)c3cc(C)on3)cc2OC[C@@H](C)N(C(C)=O)C[C@@H]1C	/	.	/	.	/	/
CN(C)c1nc(-c2ccccn2)nnc1-c1ccccc1	78	/	93	/	.	.
Cc1noc(C)c1S(=O)(=O)Nc1ccc2c(c1)C(=O)N([C@H](C)CO)C[C@H](C)[C@H](CN(C)Cc1ccc(C(F)(F)F)cc1)OCCCC[C@H](C)O2	/	/	/	.	/	74
O=C(C[C@H]1C=C[C@@H](NC(=O)Cc2cccnc2)[C@@H](CO)O1)Nc1ccccc1	/	.	/	.	/	.
O=C(Cc1cccnc1)N1CC(=O)N2[C@@H](CO)[C@H](c3ccc(C#CC4CCCC4)cc3)[C@@H]2C1	/	.	/	.	/	/
O=C(C[C@@H]1C[C@@H]2c3cc(NC(=O)Nc4ccccc4)ccc3O[C@@H]2[C@H](CO)O1)NCc1cccc(F)c1	/	.	/	.	/	.
CN(CC(=O)Nc1ccccc1Cl)C(=O)COC(=O)c1nc(Cl)c(Cl)c(Cl)c1Cl	74	.	.	.	.	.
Cc1noc(C)c1NC(=O)Nc1ccc2c(c1)C(=O)N([C@@H](C)CO)C[C@H](C)[C@H](CN(C)Cc1ccc(C(F)(F)F)cc1)O2	/	/	/	.	/	.
COc1ccccc1S(=O)(=O)N(C)C[C@@H]1Oc2cc(C#CCC3CCCC3)ccc2S(=O)(=O)N([C@H](C)CO)C[C@@H]1C	/	.	/	.	/	64
COc1ccc2c3c(n(C)c2c1)[C@@H](CO)N(C)CC31CCN(S(=O)(=O)c2cccs2)CC1	/	.	/	.	/	/
CCCNC(=O)[C@H]1[C@H](CO)[C@H]2Cn3c(ccc(C4=CCCCC4)c3=O)[C@@H]1N2CC	/	.	/	.	/	/
COc1cc(C(=O)Oc2c(OC)cc(C(=S)N3CCOCC3)cc2OC)cc(OC)c1OC	.	.	.	.	.	.
C[C@@H]1CN([C@@H](C)CO)C(=O)c2cc(C#CCc3ccccc3)cnc2O[C@@H]1CN(C)CC1CC1	/	.	/	.	/	.
COc1cccc(/C=N/NC(=O)C(=O)N/N=C/c2cccc(OC)c2O)c1O	.	.	.	.	.	.
CN(C)c1ccc(/C=C/c2nc3ccccc3c(=O)[nH]2)cc1	.	79	.	91	48	.
C[C@@H]1CN([C@@H](C)CO)C(=O)c2c(c3ccccc3n2C)-c2ccccc2CO[C@@H]1CN(C)Cc1ccc(-c2ccccc2)cc1	/	.	/	.	/	63
CCCCC(CC)CO (stereo unspecified)	.	.	.	/	.	/
CCc1ccc(Nc2n[n+](-c3ccccc3)c(-c3ccc(N(CC)CC)cc3)s2)cc1	68	.	.	.	.	82
COc1ccccc1-c1cc(C(F)(F)F)nc(N2CCCC2)n1	.	/	.	/	.	.
CC(C)NC(=O)N1Cc2cc(C(=O)NCC(F)(F)F)nc(-c3cccc(-c4cc5ccccc5o4)c3)c2[C@H]1CCO	/	/	/	.	/	85
COc1cccc(N(C(=O)CCl)C(C(=O)NCCc2ccccc2)c2cccs2)c1 (stereo unspecified)	88	/	.	.	.	/
Cc1ccc2c(c1)sc(-c1ccc(N(C)C)cc1)[n+]2C	62	.	.	.	.	.
CC(C)(C)c1ccc(-c2cc(N)n[nH]2)cc1	95	63	.	/	.	.
CCC(C)Nc1ccc(NC(C)CC)cc1 (stereo unspecified)	97.1	/	88.9	/	.	/
COc1ccc(NC(=O)N2CCCCN3[C@H](CO)[C@H](c4ccc(C#Cc5ccccn5)cc4)[C@H]3C2)cc1	/	.	/	.	/	.
SMILES	TRPM1 prom inh	EWS-Fli block	Shn3 3UTR inh	LGR2 inh	EBV LMP1 NFkB	PAX8 reporter
COc1ccccc1-c1cc(C(F)(F)F)nc(S(C)(=O)=O)n1	92	/	97	/	.	/
CC(=O)Nc1ccccc1NC(=O)c1ccccc1	.	.	.	.	.	.
COc1ccc(C(CCNCc2ccc(N(C)C)cc2)c2ccccc2)cc1 (stereo unspecified)	.	.	.	.	.	.
c1ccc(CNc2ncnc3sccc23)cc1	.	/	.	.	.	.
CCOc1ccc(/C=C/[N+](=O)[O-])c2ccccc12	84	/	95	/	75	/
CC(=O)c1sc(NC(=O)C2COc3ccccc3O2)nc1C (stereo unspecified)	/	.	.	/	49	.
CCOc1ccccc1CNS(=O)(=O)c1ccc(-c2cnc(C3CC3)o2)cc1	.	59	.	.	.	.
COc1cc2cc(C(=O)Nc3ccc4c(c3)OCCO4)[nH]c2cc1OC	.	/	.	.	45.0	.
CC(O)CNc1nc2c(c(=O)n(C)c(=O)n2C)n1Cc1cccc(C(F)(F)F)c1 (stereo unspecified)	.	/	.	/	.	.
C[C@H](CO)N1C[C@H](C)[C@@H](CN(C)C(=O)c2ccccn2)Oc2ncc(-c3ccccc3F)cc2C1=O	/	.	/	.	/	/
Cc1ccc(S(=O)(=O)N2CC[C@@H]3[C@H]2c2cc(C#Cc4ccc(F)cc4)ccc2N[C@@H]3CO)cc1	/	.	/	.	/	.
CC(=O)N1CCc2cc(S(=O)(=O)C(C)CC(=O)NCc3ccc(C)o3)ccc21 (stereo unspecified)	.	.	.	.	.	.
Cc1cc2oc(=O)cc(Cn3ncc(Cl)c(Cl)c3=O)c2cc1Cl	83	/	97	/	.	/
Cc1cc(C)c2nc(N3CCC(C(=O)NCCCN4CC(C)CC(C)C4)CC3)sc2c1 (stereo unspecified)	83	.	.	.	.	.
COc1cccc2sc3cc(C#Cc4ccccn4)ccc3c(=O)c12	.	.	.	.	.	.
CC[n+]1c(C=C2C=C(C)OC(C)=C2)sc2ccccc21	74	?	.	.	.	85
O=C(CSc1ccccn1)Nc1nonc1[N+](=O)[O-]	86	/	95	.	.	.
CC[C@@]1(O)C(=O)OCc2c1cc1n(c2=O)Cc2cc3c(CN(C)C)c(O)ccc3nc2-1	79	63	.	97	75	102
COc1cccc(S(=O)(=O)Nc2ccc3c(c2)[C@@H]2C[C@H](CC(=O)NCc4ccc(Cl)cc4)O[C@@H](CO)[C@@H]2O3)c1	/	.	/	.	/	62
O=C(NC[C@H]1CC[C@H]2[C@H](CN2C(=O)Cc2ccncc2)O1)C1CCOCC1	/	.	/	/	/	/
COc1ccc2c3c([nH]c2c1)[C@H](CO)N(C(=O)c1cccnc1)CC31CCN(C(=O)Nc2cccc(F)c2)CC1	/	.	/	.	/	/
O=C(NC1CCCCC1)[C@H]1[C@H](CO)[C@H]2Cn3c(cccc3=O)[C@@H]1N2CC1CCCC1	/	.	/	.	/	/
O=C(Nc1nc2cc3c(cc2s1)OCCO3)c1ccco1	?	87	.	98	68	/
Cc1ccc(CNC(=O)c2ccc3c(=O)c(O)c(-c4ccc(C)cc4)[nH]c3c2)cc1	.	.	87	.	.	70
Cc1ccc(S(=O)(=O)N2CCN(C(=O)COC(=O)COc3ccc(Cl)cc3)CC2)c(C)c1	.	.	.	/	58	.
SMILES	TRPM1 prom inh	EWS-Fli block	Shn3 3UTR inh	LGR2 inh	EBV LMP1 NFkB	PAX8 reporter
Cc1cc2nc(C)n(CCCNC(=O)Nc3cccc4ccccc34)c2cc1C	.	/	87	/	.	.
CC(=O)Nc1cccc(-c2cc(NC=O)c3ncc(-c4ccc(C(C)=O)cc4)n3c2)c1	/	.	.	.	/	71
Cc1[nH]nc2nc(SCC(=O)NC3CCCCC3)n(-c3ccc(Br)cc3)c(=N)c12	.	/	.	.	.	109
CCCCNC(=O)CCn1ccc2cc(S(=O)(=O)N3CCCC3)ccc21	.	/	.	.	.	.
FC(F)(F)c1nnc2c(Sc3ccccn3)nc3ccccc3n12	.	/	.	/	.	114
CN(C)C(=O)[C@@H]1[C@@H](CO)[C@@H]2Cn3c(ccc(-c4ccccc4)c3=O)[C@H]1N2Cc1ccccn1	/	.	/	.	/	/

Assay outcomes: PubChem, Broad Institute
